Data from PubChem BioAssay (Tox21).
Inconclusive results are not listed. A call without a number means that no potency is given here. Active and inactive are the calls of the source. The call rests on the fitted dose curve; in most records, active means well fitted cell-killing curve with a large enough effect in the repeat runs; inconclusive means weak or mixed curves, or effect the other way; inactive means flat fitted curve, though single readings scatter.

Test: qHTS assay to identify small molecule antagonists of the androgen receptor (AR) signaling pathway using the MDA cell line - cell viability counter screen (AID 743041; further: nearly all actives have a fitted effect of over 45% in size)
Settings: MDA-kb2 viability, CellTiter-Fluor, 16 h, cells co-treated with R1881 androgen agonist; series mostly up to 70.3 µM
Excerpt: National Center for Advancing Translational Sciences [NCATS]
NIH Chemical Genomics Center [NCGC]
U.S. Environmental Protection Agency [EPA]
National Institutes of Environmental Health Sciences [NIEHS]
National Toxicology Program [NTP]
U.S. Food and Drug Administration [FDA]
Androgen receptor (AR), a nuclear hormone receptor, plays a critical role in AR-dependent prostate cancer and other androgen related diseases. Endocrine disrupting chemicals (EDCs) and their interactions with steroid hormone receptors like AR may cause disruption of normal endocrine function as well as interfere with metabolic homeostasis, reproduction, developmental and behavioral functions. To identify the compounds that inhibit AR signaling, MDA-kb2 AR-luc cell line (from ATCC, deposited by Wilson et al.) was used to screen the Tox21 10K compound library. MDA-kb2 AR-luc cell line is human breast carcinoma cell line that was stably transfected with a luciferase reporter gene under control of the MMTV promoter containing response elements for both androgen receptor (AR) and glucocorticoid receptor (GR). The cytotoxicity of the Tox21 compound library against the MDA-kb2 AR-luc cell line was tested in parallel by measuring the cell viability using CellTiter-Fluor assay (Promega, Madison, WI) in the same wells.
Tox21 Assay Protocol Summary:
MDA-kb2 AR-luc cells were dispensed at 3,000 cells/4 uL/well of culture medium into white wall/solid-bottom 1536-well plates using a Multidrop Combi (ThermoFisher Scientific, Waltham, MA) dispenser. After the assay plates were incubated at a 37C and 0% CO2 for 5 hr, 23 nL of compounds dissolved in DMSO, positive controls or DMSO only was transferred to the assay plate by a Pintool station (Kalypsys, San Diego, CA), followed by addition of 1 uL of agonist (R1881) in culture medium using a Bioraptr Flying Reagent Dispenser (FRD) workstation (Beckman Coulter, Indianapolis, IN, USA). The plates were incubated at a 37C and 0% CO2 for 16 h. After 15.5 h incubation, 1uL of CellTiter-Fluor reagent (Promega) was added using a Bioraptr FRD to each plate for measuring cytotoxicity. The fluorescence intensity was quantified on a ViewLux plate reader (PerkinElmer, Shelton, CT) following 30 min incubation at 37C and 0% CO2.

| SMILES | Potency |
| --- | --- |
| COC(=O)/C=C/C(C)=C\C=C\C(C)=C\C=C\C=C(C)\C=C\C=C(C)\C=C\C(=O)O | inactive |
| CCCC(=O)OCc1ccccc1 | inactive |
| CC(CN=Cc1ccccc1O)N=Cc1ccccc1O (stereo not given) | inactive |
| Cc1ccc(S(=O)(=O)NC(=O)NC2CCCC2)cc1 | inactive |
| N#CCCCC(C#N)CCC#N (stereo not given) | inactive |
| C=CCCC | inactive |
| O=[N+]([O-])c1cccc(I)c1 | inactive |
| N#Cc1ccc(CC(=O)c2cccc(C(F)(F)F)c2)cc1 | inactive |
| SCCOCCOCCS | inactive |
| Cc1c(N=C=O)cccc1N=C=O | inactive |
| OCCCO | inactive |
| CC(C)C/C=C(\C=O)c1ccccc1 | inactive |
| CCCc1ccc(OC)cc1 | inactive |
| COc1cc(C)c(Cc2cnc(N)nc2N)cc1OC | inactive |
| C[C@H](CN1CCCC1)C(=O)c1ccc(C(F)(F)F)cc1 | inactive |
| CC1(C)[C@@H]2CC[C@]3(C2)[C@@H]1C(=O)CCC3(C)C | inactive |
| Cc1ccc2ccccc2c1[N+](=O)[O-] | inactive |
| C/C(=C(\CCO)SS/C(CCO)=C(\C)N(C=O)Cc1cnc(C)nc1N)N(C=O)Cc1cnc(C)nc1N | inactive |
| CC1=C(C)C(=O)C(C(CCCCCC(=O)O)c2ccccc2)=C(C)C1=O (stereo not given) | inactive |
| Oc1ccc(CCNCCCCCCNCCc2ccccc2)cc1O | inactive |

| SMILES | Potency |
| --- | --- |
| Nc1ccccc1Nc1ccccc1 | inactive |
| CCOC(=O)CC(O)(CC(=O)OCC)C(=O)OCC | inactive |
| O=C(O)c1cccnc1Nc1cccc(C(F)(F)F)c1 | inactive |
| Clc1ccccc1-c1nc(-c2ccncc2)no1 | inactive |
| O=C(O)CNc1ccccc1 | inactive |
| C=CC(C)CCC=C(C)C (stereo not given) | inactive |
| COc1ccc(/C=C/c2cc(OC)cc(=O)o2)cc1 | inactive |
| CC(C)=CCC/C(C)=C/C=N/O | inactive |
| Nc1ncnc2c1ncn2[C@@H]1O[C@H](CO)[C@@H](O)[C@H]1O | inactive |
| O=Cc1ccc(Cl)c([N+](=O)[O-])c1 | inactive |
| O=C(O)c1ccc2cc(O)ccc2c1 | inactive |
| CC(=O)Nc1cccc(N)c1 | inactive |
| C/C(=C\C(C)CC(C)CC(C)C)C1CC(=O)OC1=O (stereo not given) | inactive |
| O=P(c1ccccc1)(c1ccccc1)c1ccccc1 | inactive |
| CCc1cnc(C(=O)O)c(C(=O)O)c1 | inactive |
| Oc1ccc(Oc2ccccc2)cc1 | inactive |
| CC(O)CN (stereo not given) | inactive |
| CCCc1nc(C)c2c(=O)[nH]c(-c3cc(S(=O)(=O)N4CCN(CC)CC4)ccc3OCC)nn12 | inactive |
| CC(=O)c1cccnc1 | inactive |
| CCCCOC(=O)C(C)Oc1ccc(Oc2ccc(C(F)(F)F)cn2)cc1 (stereo not given) | inactive |
